# Assay outcomes as filed in PubChem.
# The sample as a whole holds a higher share of hits than the screen did.
# Pf apPOL block = Pf-apPOL DNA polymerase inhibition; Recombinant Pf-apPOL, molecular beacon fluorescence, 1.5 h; inhibition, % at 10 µM; 210,000 tested, 0.25% active
# mHTT-CaM PPI inh = mHTT-calmodulin interaction abrogation; 190,000 tested, 3.6% active; AID 1671202; AlphaScreen His-mHTT/GST-CaM binding, luminescence; inhibition, % at 15 µM; P42858;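 note: 0% = both proteins with DMSO and 100% = one protein alone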
# Active calls of the source: *; · = not tested or not shown. Cut-off read from the data, not from the text of the source: active = inhibition above about 50%; inactive = the rest.
SMILES,Pf apPOL block,mHTT-CaM PPI inh
CCOC(=O)COc1cc2oc(=O)c3c(c2cc1Cl)CCC3,-0.6,-3.6
COc1cc(OC)c(OC)cc1/C=C1\Cc2ccccc2C1=O,-5.4,0.0
Cc1ccc(S(=O)(=O)N=C2C=C(Br)C(=O)C(Br)=C2)cc1,0.2,45.0
Cc1nc(C)c(C(=O)OCc2cc(-c3ccc4c(c3)OCCO4)on2)s1,-2.3,-12.6
CCC(=O)N1CCN(S(=O)(=O)c2ccc(C)cc2)C1c1ccccc1 (centres undefined),-8.1,-10.0
Oc1c(Cl)cc(Cl)cc1CNc1ccc(F)c(F)c1,-0.4,100.3*
COc1ccc2cc(C(N)=O)c(=Nc3ccc(C(F)(F)F)cc3)oc2c1,2.3,-5.0
O=C(NCc1ccc(Cl)cc1)C(=O)NCc1ccco1,-6.0,-4.0
COc1cccc(CN2CCc3c(cc(C(=O)NCc4cccnc4)n3C)C2)c1,-4.7,9.3
COc1ccccc1-n1cc2c(c1-c1ccccc1)c(=O)n(C)c(=O)n2C,-8.2,26.0
CC(C)C(C(=O)Nc1cccc(C(F)(F)F)c1)N1C(=O)c2ccccc2C1=O (centres undefined),-1.2,0.0
COc1ccc(C(C#N)=Cc2cnc(-c3ccccc3)[nH]2)cc1,-0.3,·
Cc1ccc(C(=O)ON=C2C=CC(=NOC(=O)c3ccccc3Br)C=C2)cc1,-0.7,4.0
O=C(Nc1ccccc1Cl)N1CCC2(CC1)Nc1cc(F)ccc1-n1cccc12,-1.4,34.5
CCCCC[C@@H](C)N1C[C@H](COCc2ccccc2)Oc2cc(N3CCC[C@H]3C(N)=O)ccc2S1(=O)=O,-4.7,21.9
CC1=NOC(=O)/C1=C/c1ccc(-c2ccccc2)o1,2.6,27.0
COC(=O)c1cc(Nc2cccc(F)c2)c2cccc(F)c2n1,0.9,-7.1
CCN(C(=O)C1CCN(c2ncnc3c2nc2n3CCCCC2)CC1)c1cc(C)ccc1C,-3.8,24.4
O=C(CN1N=C(c2ccc(Cl)cc2)CCC1=O)NCCc1ccc(Cl)cc1,-14.9,42.0
NS(=O)(=O)c1ccc(NC(=O)CCc2csc(NC(=O)c3ccco3)n2)cc1,3.3,10.4
CC1(C)CC(=O)C2=C(C1)Nc1ccccc1NC2c1ccc(Cl)c(Cl)c1 (centres undefined),0.4,66.0*
CCN1CCN(c2ccc(C(=O)OC)cc2NC(=O)CCc2ccccc2)CC1,1.6,-5.0
CCCOc1ccc(/C=C2\C(=O)ON=C2C)cc1OCC,1.4,85.0*
O=[N+]([O-])c1ccc(O)c(C=Nc2cccc3ncccc23)c1,-1.5,26.0
Cc1cccc(CNC(=O)c2nn(C)c3c2CN(C(=O)CC(C)C)CC3)c1,-4.0,48.9
SMILES,Pf apPOL block,mHTT-CaM PPI inh
Cc1ccc(-c2ccc(CN3C(C)C(=O)N(Cc4cn(Cc5ccco5)nn4)CCS3(=O)=O)cc2)c(C)c1 (centres undefined),0.1,83.9*
CN(CCc1ccccn1)C(=O)C1CCN(c2cnn(C)c(=O)c2)CC1,-5.5,1.4
COc1ccc(CN2CC(C(=O)O)CC2=O)cc1 (centres undefined),0.8,-7.1
COc1ccc(Cl)cc1NC(=O)C1CCN(c2nnc3ccccn23)CC1,-2.5,42.2
COc1cccc(C(Nc2cc(C)ccn2)c2ccc3cccnc3c2O)c1 (centres undefined),0.3,99.0*
O=C(CC1(O)C(=O)N(Cc2ccc(Cl)cc2)c2ccccc21)c1ccc([N+](=O)[O-])cc1 (centres undefined),-8.7,86.3*
O=C(NNC(=O)c1ccno1)c1ccc(Cl)cc1,4.7,·
Nc1c(C(=O)N2CCOCC2)sc2nc(-c3ccccc3)cc(-c3ccccc3)c12,-5.1,52.5*
Cc1cccnc1Nc1nc(-c2ccc(O)c(O)c2)cs1,-3.0,62.0*
O=C(NCCc1nc2ccccc2[nH]1)c1ccccc1Br,-2.7,3.0
CCC[C@H]1[C@@H](OC(=O)Oc2ccc([N+](=O)[O-])cc2)CC[C@@]23CCCN2C(=O)CCC[C@@H]13,0.1,58.4*
Cc1cccc(-c2nc(-c3ccc(-n4cccn4)nc3)no2)c1,1.4,-7.0
COc1cccc2c1NC(c1ccccc1[N+](=O)[O-])C1CC=CC21 (centres undefined),-1.1,73.0*
CC1=CC(=O)C=C(C)C1=NOC(=O)/C=C/c1ccccc1,-0.3,100.0*
Cc1ccc(C(=O)N2CCN(C(=O)c3ccccc3)C2c2ccc(N(C)C)cc2)cc1 (centres undefined),6.3,40.0
Clc1cc2nc(-c3ccco3)c(-c3ccco3)nc2cc1Cl,-5.0,100.0*
O=C(Nc1ccc2nc(-c3ccco3)c(-c3ccco3)nc2c1)NC1CC1,-2.1,99.4*
O=C(CN1CCN(c2ccc(Cl)cc2)CC1)Nc1ccc(Cl)c(C(F)(F)F)c1,-1.8,51.0*
Oc1c(C(Nc2cccc(Cl)c2)c2ccccn2)ccc2cccnc12 (centres undefined),-5.4,100.0*
COc1cc(NC(=O)Cc2ccc(OC)c(OC)c2)c2ncccc2c1,-4.5,15.0
S=C(NCc1ccc2[nH]c3c(c2c1)CCCC3)NC1CCCCC1,-3.0,39.8
COc1ccc(OC)c(C2Nc3ccc4ncccc4c3C3=C2C(=O)CC(C)(C)C3)c1 (centres undefined),0.5,42.0
COCCN=C1Nc2ccccc2NC12CCCN(C(=O)Cc1ccsc1)C2 (centres undefined),-2.8,97.7*
CC(=O)N1c2ccccc2NC2=C(C(=O)CC(C)(C)C2)C1c1ccc([N+](=O)[O-])o1 (centres undefined),1.1,1.6
Cc1ccc(NC(=O)c2cc3c(CO)cnc(C)c3oc2=Nc2ccccc2)cc1Cl,-3.7,4.0
SMILES,Pf apPOL block,mHTT-CaM PPI inh
COc1cccc(-c2nc(C3CCN(C(=O)c4cccc(C(F)(F)F)c4)CC3)no2)c1,-2.1,33.2
Cc1cc2c(cc1C)NC(c1ccc(F)cc1)C1=C(CC(C)(C)CC1=O)N2 (centres undefined),-15.5,20.0
COc1ccc(CN2CCc3nc(Nc4ccccc4OC)ncc3C2)c(OC)c1,-0.6,44.3
COc1cc(/C=C2/C(=O)ON=C2C)cc(OC)c1OC,-0.9,-2.0
Clc1nc(NCc2ccco2)nc(Oc2ccccc2)n1,-5.4,53.0*
Cc1cccc(C2=NN(c3ccccc3)[C@H](CO)[C@H]2c2ccc(F)cc2)c1,-6.7,81.2*
Cn1cc2c3c(cccc31)CN(C(=O)C1CCCCC1)CC2,-5.5,62.0*
O=[N+]([O-])c1cccc(-c2ccc(CN3CCN(c4ccccc4)CC3)o2)c1,-1.1,56.0*
COc1ccc(C)cc1NC(=O)C1c2ccccc2C(=O)N2CCc3ccccc3C12 (centres undefined),11.1,42.0
O=C(C1CCCCN1S(=O)(=O)c1ccc(Cl)cc1)N1CCCCC1 (centres undefined),0.0,-6.5
CCOC(=O)N1CCN(C(=O)CN2CCN(Cc3nc4ccccc4n3C)CC2)CC1,-9.9,-12.9
Cc1ccc2c(CN3CCC(C)CC3)cc(=O)oc2c1,-8.2,-16.6
N#C/C(=C\c1cc2c(cc1Br)OCO2)c1nc2ccccc2[nH]1,-1.2,7.5
Cc1cccc(/C=C2\N=C(c3ccccc3F)OC2=O)c1,1.9,20.0
COc1ccc(-n2nc(C(=O)NCC(=O)NCc3ccco3)c3ccccc3c2=O)cc1OC,-2.4,3.0
CCCCSc1nnc(CNC(=O)c2ccco2)n1-c1ccc(Cl)c(Cl)c1,-7.5,48.0
COc1cccc(/C=C2/SC(=Nc3ccccc3Cl)NC2=O)c1OC,-2.6,8.0
COC(=O)c1cccc(C(=O)Nc2cccc(C)c2C)n1,2.1,-4.6
N#CC(C#N)=C1C(Cl)=C(N2CCCCC2)c2ccccc21,3.4,56.0*
